# According to PubChem BioAssay:
# Assay: probe aNOTCH3 binding on compound microarray – biochemical, small-molecule microarray, 635/667 nm fluorescence, primary screen (AID 1120);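 further: probe is a biotin-tagged antibody raised against NOTCH3 rather than NOTCH3 protein; score merges spot fluorescence near 667 nm with spot signal to noise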
# Settings: higher = more signal
row,Compound,composite z-score
1,CN1C(=O)C2C=CC(C(O)c3ccc(-c4ccccc4)s3)N(N(c3ccccc3)c3ccccc3)C2C1=O (stereo not drawn),-0.0865
2,COc1ccc(CCNC(=O)[C@@]2(Sc3ccc(C)cc3)CC(=O)N(C3CCCCC3)[C@@H]2c2ccc(CO)cc2I)cc1,-0.0111
3,C=CCNC(=O)[C@H]1[C@@H]2C(=O)O[C@@H](c3ccccc3)[C@@H](c3ccccc3)N2[C@@H](c2ccccc2OCCO)[C@]12C(=O)Nc1ccc(C#CC3=CCCCC3)cc12,0.0942
4,C[N+](C)(C)CCCC[C@@H]1NC(=O)[C@@H]2C[C@H](C(=O)NCCCCCN)[C@H](c3cccc(OCCO)c3)N2C1=O,-0.0744
5,C=C/C=C/[C@H]1C(=C)CN([C@@H](Cc2ccccc2)C(=O)OC)[C@@H]1[C@H](O)Cc1ccccc1,-0.235
6,CN1C(=O)C2C=CC(C(O)c3ccc(I)cc3)N(N3CCCCC3)C2C1=O (stereo not drawn),0.748
7,O=C1[C@H]2C=C(Br)[C@H](C[C@@H]2c2ccccc2)[C@@]12CO2,0.11

# Assay: probe aNOTCH2 binding on compound microarray – biochemical, small-molecule microarray, 635/667 nm fluorescence, primary screen (AID 1121);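 further: score merges feature fluorescence read at 667 nm with its signal to noise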
# Settings: higher = more signal
row,Compound,composite z-score
1,COC(=O)[C@@]1(Cc2ccc(OC)cc2)[C@H]2c3cc(C(=O)N4CCCC4)n(Cc4ccsc4Br)c3C[C@H]2CN1C(=O)c1ccccc1,-0.0677
2,CCOC(=O)C[C@H]1[C@H](OC(=O)Cc2ccc3c(c2)OCO3)[C@@H](NC(=O)c2ccc(-c3ccccc3)cc2)c2cc(OCCCO)ccc2N1C(=O)c1ccc2ccccc2n1,-0.182
3,COC(=O)[C@@]1(Cc2ccc(F)cc2)[C@H]2c3cc(C(=O)N(C)C)n(CC4CC4)c3C[C@H]2CN1C(=O)c1ccccc1,0.904
4,CCCCC(=C=CC[C@@H](O)c1ccccc1OCCO)CCO,-0.0928
5,COc1ccc([Si](C)(C)[C@@H]2[C@@H](CCO)O[C@]3(C(=O)N(Cc4ccc(N5C(=O)COc6ccccc65)cc4)c4ccccc43)[C@H]2C)cc1,-0.0924
6,CC1CC/C=C\[C@H]2OC34C=CCN(Cn5nnc6ccccc65)C(=O)[C@H]3N(C(CO)C(C)C)C(=O)[C@@H]4C2C(=O)O1 (stereo partly drawn),-0.14
7,CCCCN1CC=CC23O[C@@H]4/C=C\CCC(C)OC(=O)C4[C@H]2C(=O)N(CCCCCO)[C@@H]3C1=O (stereo partly drawn),-0.126
8,O=C1C[C@]2(c3ccc([N+](=O)[O-])cc3)C(=O)N(CCN3CCOCC3)c3cc(CO)ccc3[C@H]2N1C1CCCCC1,-0.0904
9,O=C(O)[C@@]1(CCS(=O)(=O)c2ccccc2)COC(c2ccc(OCCCO)cc2)=N1,-0.108
10,COc1ccc(C(O)C2C=CC3C(=O)N(c4ccccc4)C(=O)C3N2Nc2ccc(C(C)C)cc2)cc1OCc1ccccc1 (stereo not drawn),0.194
11,CC(C)C(=C=CC[C@@H](O)c1ccccc1OCCO)CCO,-0.115
12,CN(C)C(=O)[C@]1(Cc2ccccc2CN=[N+]=[N-])N=C(c2ccc(OCCCO)cc2)O[C@@H]1c1ccccc1CN=[N+]=[N-],-0.0508
13,COc1ccc(C(=O)Nc2cccc(CN3C(=O)[C@]4(O[C@H](CCO)[C@@H]([Si](C)(C)c5ccc(OC)cc5)[C@@H]4C)c4ccccc43)c2)cc1,-0.112
14,CCCCCC1=C2CNC(CCC)(C(=O)OC)C=C2C(C)C1=O (stereo not drawn),0.153
15,CCOC(=O)C[C@H]1[C@H](OC(=O)c2cc3ccccc3oc2=O)[C@@H](NC(=O)Cc2ccc(OC)cc2)c2cc(OCCCO)ccc2N1C(=O)c1ccccc1,-0.0986
16,COc1ccc([C@H]2C[C@H]3C(Br)=C[C@@H]2C(=O)[C@]32CO2)cc1,-0.075
17,CCOC(=O)C1=CCC(c2ccccc2)N(S(=O)(=O)CC[Si](C)(C)C)C1 (stereo not drawn),-0.188
18,O=C1NCC(=O)N2[C@@H]1C[C@@H](C(=O)O)[C@H]2c1cccc(OCCO)c1,1.12

row,Compound,composite z-score
1,COCCOC(=O)N1C(=O)[C@@]2(c3cc(C#CC4=CCCCC4)ccc31)[C@H](C(=O)N1CCc3cc(OC)c(OC)cc3C1)[C@H]1C(=O)O[C@H](c3ccccc3)[C@H](c3ccccc3)N1[C@@H]2c1ccc(OCCO)cc1,-0.152
2,O=C(NCC(F)(F)F)[C@@H]1c2ccccc2C(=O)N(C2CCCCC2)[C@H]1c1ccc(CO)cc1,-0.0942
3,CC(C)OC(=O)C=C1C[C@@H](c2ccccc2C(F)(F)F)O[C@@H](c2ccccc2C(F)(F)F)O1,-0.216
4,COc1ccc([Si](C)(C)[C@H]2[C@H](CC(=O)N3Cc4ccccc4C[C@H]3CO)O[C@@]3(C(=O)N(Cc4ccc(N5CCC5=O)cc4)c4ccccc43)[C@@H]2C)cc1,0.581
5,C=CCC(OC(C)=O)[C@@H]1[C@@H](N(Cc2cccc3ccccc23)C(=O)c2ccc(-c3ccccc3)cc2)c2cc(OCCCO)ccc2N1C(=O)Cc1ccc(OC)cc1 (stereo partly drawn),-0.143
6,COc1ccc(CCNC(=O)[C@@H]2c3ccccc3C(=O)N(C3Cc4ccccc4C3)[C@H]2c2ccc(CO)cc2)cc1,-0.0907
7,C=CCNC(=O)[C@H]1[C@@H]2C(=O)O[C@@H](c3ccccc3)[C@@H](c3ccccc3)N2[C@@H](c2ccc(O)cc2)[C@]12C(=O)N(C(=O)OCCOC)c1ccc(C#CCNC(N)=O)cc12,0.0313
8,C=CCC(OC(C)=O)[C@@H]1[C@@H](N(Cc2ccc(-c3cccc(C(F)(F)F)c3)o2)C(=O)Cc2ccc(F)cc2)c2cc(OCCCO)ccc2N1C(=O)Cc1ccc(OC)cc1 (stereo partly drawn),-0.124
9,Cc1ccc(S[C@]2(C(=O)NCC(F)(F)F)CC(=O)N(C(C)C)[C@@H]2c2ccc(CO)cc2I)cc1,-0.0557
10,O=C1NC(=O)C2C1C=CC(C(O)c1ccccc1)N2Nc1ccc(Cl)cc1Cl (stereo not drawn),-0.0974
11,COc1ccc([Si](C)(C)[C@H]2[C@H](CCO)O[C@@]3(C(=O)N(C)c4c(Br)cc(C)cc43)[C@@H]2C)cc1,-0.0793
12,CN1C(=O)C2C=CC(C(O)c3ccc(-c4ccccc4)s3)N(N(c3ccccc3)c3ccccc3)C2C1=O (stereo not drawn),-0.134
13,COc1ccc(CCNC(=O)[C@@]2(Sc3ccc(C)cc3)CC(=O)N(C3CCCCC3)[C@@H]2c2ccc(CO)cc2I)cc1,-0.0759
14,C=CCNC(=O)[C@H]1[C@@H]2C(=O)O[C@@H](c3ccccc3)[C@@H](c3ccccc3)N2[C@@H](c2ccccc2OCCO)[C@]12C(=O)Nc1ccc(C#CC3=CCCCC3)cc12,-0.148
15,C[N+](C)(C)CCCC[C@@H]1NC(=O)[C@@H]2C[C@H](C(=O)NCCCCCN)[C@H](c3cccc(OCCO)c3)N2C1=O,0.0292
16,C=C/C=C/[C@H]1C(=C)CN([C@@H](Cc2ccccc2)C(=O)OC)[C@@H]1[C@H](O)Cc1ccccc1,-0.195
17,CN1C(=O)C2C=CC(C(O)c3ccc(I)cc3)N(N3CCCCC3)C2C1=O (stereo not drawn),0.0196
18,O=C1[C@H]2C=C(Br)[C@H](C[C@@H]2c2ccccc2)[C@@]12CO2,-0.0817
